Experimental data as given in a collection of fitness landscapes (doi:10.1038/s41467-024-54723-y).
The full ranking holds about 18,000 sequences; the median of “TetR repression strength (sort-seq, GFP reporter)” is about 0.23, and the highest 2% start at about 0.68. Many of the other results were omitted from the sample, so the highest values are more common in it than they were.

Molecular target: TetR (class B, Tn10) (UniProt P04483)
Assay: TetR repression strength (sort-seq, GFP reporter) (relative to tetO2 = 1); higher = stronger repression
Conditions: E. coli
Procedure, shortened: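 Escherichia coli SIG10-MAX cells carried a low-copy plasmid library in which eight operator positions were randomized between a constitutive promoter and sfGFP, and TetR was expressed constitutively. After 5 h of growth at 37 °C in LB with 50 µg/mL chloramphenicol, 10^6 cells were FACS-sorted into 13 fluorescence bins, and each bin was Illumina-sequenced. Repression strength was the top bin index plus one minus the read-weighted mean bin, divided by the value for the unaltered operator. Across three independent transformations, only library members with ≥30 reads in every replicate and a CV ≤0.5 were averaged.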

TetR (class B, Tn10), sequence (P04483 whole entry): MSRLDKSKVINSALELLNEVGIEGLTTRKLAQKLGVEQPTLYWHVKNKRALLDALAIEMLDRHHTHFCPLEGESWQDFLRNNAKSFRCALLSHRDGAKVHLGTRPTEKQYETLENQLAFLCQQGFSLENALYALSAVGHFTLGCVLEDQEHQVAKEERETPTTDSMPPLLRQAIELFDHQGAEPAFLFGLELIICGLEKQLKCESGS

Sequence | TetR repression strength
TCCCGGTCAGTGAGAGAGA | 0.591
TCCCAGTCAGTCGGGGAGA | 0.776
TCCCGATCAGTGCAGGAGA | 0.299
TCCCGACTAGTTCGCGAGA | 0.367
TCCCATTTAGTGATCGAGA | 0
TCCCTAGAAGTTTAAGAGA | 0.0122
TCCCCAAGAGTAAATGAGA | 0.368
TCCCGAGGAGTTATAGAGA | 0.326
TCCCGTCGAGTTAAGGAGA | 0.815
TCCCGGCTAGTTAGCGAGA | 0.485
TCCCTTCAAGTGTAAGAGA | 0.158
TCCCCTCTAGTGGCCGAGA | 0.17
TCCCGGGTAGTCGGTGAGA | 0.237
TCCCTCTCAGTTAGTGAGA | 0.339
TCCCGGGAAGTAGCTGAGA | 0.647
TCCCAATCAGTGAAAGAGA | 0.686
TCCCTATCAGTCAAAGAGA | 0.636
TCCCAGTCAGTGAAAGAGA | 0.62
TCCCAAATAGTGTGGGAGA | 0.459
TCCCTTCAAGTGCTCGAGA | 0.24
TCCCCCATAGTCGGCGAGA | 0.134
TCCCCCGGAGTTTATGAGA | 0.801
TCCCATCTAGTCAGGGAGA | 0.305

Sequence | TetR repression strength
TCCCAGGCAGTTGAGGAGA | 0.216
TCCCTTGGAGTCGGGGAGA | 0.319
TCCCCTAGAGTCCTGGAGA | 0.952
TCCCTATGAGTGGTGGAGA | 0.119
TCCCGAGCAGTAACAGAGA | 0.752
TCCCTATCAGTGAACGAGA | 0.862
TCCCAGGGAGTCAGTGAGA | 0.319
TCCCCATCAGTCCTCGAGA | 0.327
TCCCCACAAGTGTCAGAGA | 0.352
TCCCATACAGTGAGTGAGA | 0.176
TCCCTTCTAGTTGGCGAGA | 0.281
TCCCTCAGAGTAAAGGAGA | 0.218
TCCCGGTCAGTCTTTGAGA | 0.165
TCCCAAACAGTGACAGAGA | 0.622
TCCCTATAAGTTGTGGAGA | 0.201
TCCCATTGAGTTCGAGAGA | 0.29
TCCCTCCGAGTAGGCGAGA | 0.745
TCCCTATCAGTGAGCGAGA | 0.73
TCCCCGTAAGTACAGGAGA | 0.368
TCCCCGTAAGTGAGAGAGA | 0.149
TCCCGGTTAGTTCGAGAGA | 0.0821
TCCCCGGCAGTGGTGGAGA | 0.25
TCCCTTGTAGTCTTGGAGA | 0.287

Sequence | TetR repression strength
TCCCGATTAGTAGGGGAGA | 0.844
TCCCGAGAAGTCCGAGAGA | 0.474
TCCCCATAAGTGATTGAGA | 0.42
TCCCATGTAGTATGCGAGA | 0.327
TCCCGGGAAGTTACAGAGA | 0.0346
TCCCCTCGAGTGTGTGAGA | 0.125
TCCCGTCTAGTAGCAGAGA | 0.634
TCCCCTTAAGTGGTAGAGA | 0.201
TCCCTATGAGTTCGAGAGA | 0.195
TCCCAAAGAGTGGGGGAGA | 0.217
TCCCGCCAAGTGCGCGAGA | 0.258
TCCCCGTCAGTGCGAGAGA | 0.69
TCCCTTCGAGTTCTGGAGA | 0.328
TCCCAGGGAGTGGGCGAGA | 0.312
TCCCGTCGAGTAAAGGAGA | 0.22
TCCCCGTAAGTGCAGGAGA | 0.21
TCCCGTCTAGTAGTGGAGA | 0.468
TCCCCTGAAGTCTTCGAGA | 0
TCCCTTTTAGTGAGAGAGA | 0.425
TCCCAATCAGTAACTGAGA | 0.278
TCCCGATCAGTGACCGAGA | 0.715
TCCCTTATAGTACAGGAGA | 0.103
TCCCTAGTAGTGGCTGAGA | 0.905

Sequence | TetR repression strength
TCCCACCGAGTTTTTGAGA | 0.46
TCCCGGAGAGTTTCTGAGA | 0.191
TCCCTATGAGTGGCCGAGA | 0.402
TCCCGGCTAGTCGTTGAGA | 0.89
TCCCTGCCAGTCTAGGAGA | 0.415
TCCCGAGCAGTGAGTGAGA | 0.507
TCCCACGAAGTAATAGAGA | 0.379
TCCCCACTAGTAAAAGAGA | 0.303
TCCCAGGCAGTGCCGGAGA | 0.748
TCCCTGATAGTGATCGAGA | 0.362
TCCCTTAGAGTGGTCGAGA | 0.215
TCCCGTGAAGTGGGCGAGA | 0.0935
TCCCGAGGAGTACGAGAGA | 0.222
TCCCTGAAAGTGACGGAGA | 0.506
TCCCATTTAGTCTGTGAGA | 0.192
TCCCAGGGAGTGCCGGAGA | 0.19
TCCCTGCTAGTGGAGGAGA | 1.14
TCCCCACGAGTGAGGGAGA | 0.217
TCCCAGCGAGTGAGCGAGA | 0.153
TCCCCACCAGTATCAGAGA | 0.697
TCCCCTTGAGTGGACGAGA | 0.325
TCCCGTTCAGTACGCGAGA | 0.912
TCCCGATGAGTTAATGAGA | 0.196

Sequence | TetR repression strength
TCCCTTCCAGTTACCGAGA | 0.351
TCCCGAGCAGTTATAGAGA | 0.686
TCCCTTTGAGTTATCGAGA | 0.384
TCCCGTCAAGTGTCCGAGA | 0.279
TCCCTATTAGTTTGCGAGA | 0.417
TCCCGACCAGTGACAGAGA | 0.644
TCCCTGTGAGTCGCAGAGA | 0.172
TCCCTTGAAGTCATTGAGA | 1.05
TCCCGACGAGTAGCAGAGA | 0.486
TCCCCAGGAGTGATAGAGA | 0.339
TCCCTCGGAGTGCTTGAGA | 0.224
TCCCCAGTAGTCTGAGAGA | 0.0196
TCCCGCGTAGTTGTTGAGA | 0.402
TCCCTGGCAGTGTGTGAGA | 0.164
TCCCCGAGAGTCCTAGAGA | 0.235
TCCCGGGAAGTCTGGGAGA | 1.24
TCCCAGCAAGTTATGGAGA | 0.701
TCCCGGACAGTGAGAGAGA | 0.246
TCCCGGGAAGTTGTGGAGA | 1.1
TCCCTCTCAGTGCCAGAGA | 0.585
TCCCTTAAAGTGCGCGAGA | 0.292
TCCCAGTTAGTGGGTGAGA | 0.172
TCCCAATCAGTAACGGAGA | 0.802

Sequence | TetR repression strength
TCCCGGCGAGTGGTAGAGA | 0.306
TCCCTGATAGTGCTCGAGA | 0.215
TCCCTGATAGTTTGAGAGA | 0.382
TCCCAGCAAGTGGGTGAGA | 0.699
TCCCGTGAAGTCGCTGAGA | 0.168
TCCCGTCGAGTCAGGGAGA | 0.367
TCCCTAACAGTGGTAGAGA | 0.415
TCCCTTATAGTATCAGAGA | 0.186
TCCCGAGCAGTGCTAGAGA | 0.661
TCCCTCGTAGTGGATGAGA | 0.206
TCCCCAAAAGTCTTGGAGA | 0.681
TCCCTCTGAGTGGGTGAGA | 0.195
TCCCCAGCAGTTTAGGAGA | 0.207
TCCCAGGGAGTAGTTGAGA | 0.0889
TCCCTGACAGTTGGCGAGA | 0.301
TCCCGGTTAGTGTAGGAGA | 0.172
TCCCTAAGAGTAAAAGAGA | 0.839
TCCCGGGCAGTGCCTGAGA | 0.283
TCCCTGGCAGTAGGGGAGA | 0.185
TCCCTATCAGTCATAGAGA | 0.924
TCCCTGAGAGTGATCGAGA | 0.0416
TCCCGGGAAGTCCTCGAGA | 0.985
TCCCCGTTAGTTAAGGAGA | 0.149

Sequence | TetR repression strength
TCCCGTGCAGTGACCGAGA | 0.709
TCCCGCGTAGTAGGGGAGA | 0.425
TCCCTGGGAGTTTAGGAGA | 0.302
TCCCGGGTAGTTACTGAGA | 0.123
TCCCGTGGAGTCGTGGAGA | 0.209
TCCCGCTTAGTGAGGGAGA | 0.419
TCCCTCTAAGTTAGTGAGA | 0.241
TCCCTTCGAGTGATTGAGA | 0.73
TCCCGTGTAGTGATCGAGA | 0.209
TCCCAGCGAGTAGAAGAGA | 0.334
TCCCGGTCAGTGAAAGAGA | 0.692
TCCCGGTTAGTAATTGAGA | 0.345
TCCCTCTTAGTGTGGGAGA | 0.0777
TCCCGATCAGTGAACGAGA | 0.628
TCCCTTCTAGTCCGTGAGA | 0.468
TCCCTGGTAGTTGCTGAGA | 0.189
TCCCGGGGAGTCTGGGAGA | 0.179
TCCCCGTTAGTGTCGGAGA | 0.137
TCCCTAAAAGTGGGAGAGA | 0.203
TCCCTATCAGTGATCGAGA | 0.868
TCCCTTGCAGTTACCGAGA | 0.874
TCCCCCATAGTGCCAGAGA | 0.453
TCCCCAGTAGTTGGTGAGA | 0.114

Sequence | TetR repression strength
TCCCAACGAGTTGTGGAGA | 0.189
TCCCCTGCAGTATGAGAGA | 0.855
TCCCACTCAGTATGTGAGA | 0.108
TCCCTTCGAGTTCTCGAGA | 0.207
TCCCAGTGAGTCTTTGAGA | 0.339
TCCCTATCAGTGACAGAGA | 0.863
TCCCGTCGAGTGTTCGAGA | 0.218
TCCCGGTGAGTATGCGAGA | 1.15
TCCCAGCAAGTATGCGAGA | 0.282
TCCCTATCAGTGAGGGAGA | 0.5
TCCCTAGCAGTGAGAGAGA | 0.376
TCCCTGTCAGTGACAGAGA | 0.636
TCCCCCCGAGTACGTGAGA | 0.839
TCCCTTAAAGTACACGAGA | 0.377
TCCCGAACAGTGTAGGAGA | 0.0968
TCCCGGGTAGTCTGAGAGA | 0.147
TCCCAGACAGTGCTCGAGA | 0.855
TCCCATTAAGTGCATGAGA | 0.106
TCCCCTGGAGTAGGCGAGA | 0.0907
TCCCAATCAGTGTAAGAGA | 0.74
TCCCGAGAAGTGAAAGAGA | 0.0859
TCCCGGTCAGTGGTGGAGA | 0.24
TCCCTCACAGTGGGGGAGA | 0.189

Sequence | TetR repression strength
TCCCTATGAGTACGAGAGA | 0.291
TCCCCACAAGTTCGGGAGA | 0.0657
TCCCGTCGAGTGAGAGAGA | 0.396
TCCCGGGCAGTCTGGGAGA | 1.2
TCCCACCGAGTGAGAGAGA | 0.43
TCCCGTAGAGTGCAAGAGA | 0.396
TCCCCTCCAGTGAAGGAGA | 0.572
TCCCGTTCAGTTTGTGAGA | 0.145
TCCCCGGGAGTGAGGGAGA | 0.13
TCCCGTGCAGTGCTAGAGA | 0.38
TCCCGTACAGTGTTAGAGA | 0.284
TCCCAGTCAGTCCCAGAGA | 0.365
TCCCTGTCAGTGCCGGAGA | 1.03
TCCCAAGTAGTCAATGAGA | 0.663
TCCCTACGAGTCCTCGAGA | 1.14
TCCCCCGGAGTGGTTGAGA | 0.192
TCCCTTAAAGTATGCGAGA | 0.238
TCCCAATAAGTGTAAGAGA | 0.21
TCCCGATAAGTAGAAGAGA | 0.585
TCCCCGCGAGTTGAAGAGA | 0.335
TCCCTAGAAGTACTAGAGA | 0.152
TCCCTATCAGTGTAGGAGA | 0.484
TCCCTAATAGTGCTTGAGA | 1.01
